Reference: the supplement of paper PMC11417369
± gives the standard deviation of the averaged measurements. Whole data set: some 25,000 sequences, median “ln(normalized median fluorescence intensity)” near 8.6, cut for the highest 2% near 10. The full list was thinned out, with the highest values kept by preference.

These sequences were tested on PfAP2-EXP AP2 domain (GST-tagged) (assay: gcPBM binding intensity (ln(normalized median fluorescence intensity)); higher = stronger DNA binding).
Procedure, shortened: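 In this array assay, P. falciparum DNA-binding domains with a GST tag, expressed in E. coli, were applied for 1 h to primer-extended double-stranded 36-bp intergenic genomic probes and negative controls on an Agilent 4 × 180k array. Bound protein was visualised with Alexa488 anti-GST antibody at 488 nm. Binding intensity is the highest Masliner-normalised natural-log median intensity across replicate spots of either probe orientation.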

Sequence	gcPBM binding intensity (ln)
TATATATATATATATACACACACACTAATAAAAAAA [CACACA_site8426]	10.2 ± 0.21
ATACATATATATATATGTACATATGTATTTTTTATT [XGTACX_site105]	8.63 ± 0.38
AGATAAAAAAAGTACACACACACATATATATATATA [CACACA_site3072]	10.2 ± 0.26
TTTTTTTTTTTTTTATGTACGAAAGAAAAGCACATA [XGTACX_site8261]	8.57 ± 0.27
TATATAAATATATATACACACAAAAAAAAAAAAAAA [CACACA_site1406]	8.36 ± 0.52
ATTCTACACAGACATACACACATATATATATATATA [CACACA_site5826]	10.2 ± 0.4
TATATAAACCCGTACACACACATATATGTATATATA [CACACA_site3507]	8.91 ± 0.25
TATATATATATATATTGTACTGAACGTTTTTTTTTG [XGTACX_site8060]	10.2 ± 0.39
AAATAAAATAAAAACATGCACACTTTATTTTTTTTA [CACACA_site2800]	8.49 ± 0.26
ACAAATAAATATATATGTACATATATTTTTTTATTT [XGTACX_site2989]	8.56 ± 0.37
TTACATATTATACGAAGTACGTACAAATACTTATAT [XGTACX_site8598]	8.6 ± 0.26
ATTTATTTATTTATATGTACATATATATATATATAT [XGTACX_site339]	10.1 ± 0.3
CATGTGCATATTAAATGTACATATATACATATATAC [XGTACX_site857]	8.835 ± 0.064
TCTTAAGGAAAAGAGTGTACAGAAATTTTTATTAAC [XGTACX_site6139]	8.67 ± 0.48
CGTATTATTATATAAACACACAAGGGGGCATGTATA [CACACA_site745]	9.83 ± 0.042
TTTTAAAATATATTTGTATATATATATATATATATA [XGTACX_negctrl_site536]	10.4 ± 0.35
TATGAACACCCAAATACACACACTCAAAAAAAAAAA [CACACA_site5466]	8.4 ± 0.32
AATAAATAAAAAACATGTACAAATATAATATAGCAT [XGTACX_site6429]	9.18 ± 0.5
ACAAAAGGGGAATACACACACATATATATATATATA [CACACA_site2215]	10.2 ± 0.52
AAATGTTGAAATGATACACACATATAAATATAAATA [CACACA_site7229]	8.53 ± 0.42
TGTTCATTTATTTACTTACACACTTTATATATGTGG [CACACA_site1410]	8.79 ± 0.53
TATATATATAAACACACACACACATATATATATATT [CACACA_site8814]	9.02 ± 0.23
TTTTTAATAATCTCTCAAAATGTTCTTATATTTTAC [CACACA_negctrl_site1691]	8.11 ± 0.26

Sequence	gcPBM binding intensity (ln)
TTTTTTCTTTCTTTCAAACACACATTAATTTTATTC [CACACA_site2733]	8.66 ± 0.49
TATAAAGCAACTGAAACACACAAATTTTTTTTTTTT [CACACA_site3218]	8.04 ± 0.46
AAAAAAAAAAAAAAATGTACATATATATAAATAAAA [XGTACX_site5574]	8.51 ± 0.45
TCTTTATTATTCGCCACACACATATAAATATAAATA [CACACA_site7441]	8.88 ± 0.38
CAAAAATAATAGAATACATGCAAAAATAAATGTATA [TGCATGCA_site196]	9 ± 0.071
AAAAATACCTTATATATACACACTATGTTTTTCTTT [CACACA_site1192]	8.71 ± 0.28
TACATATATGATAAAAGTACATATAAATATACATAA [XGTACX_site3804]	8.45 ± 0.33
TAAAAAATTATATTCACACACATACACATATATATA [CACACA_site545]	8.54 ± 0.43
TGCAATTGTAAAGGCGCACACATATATATATATATA [CACACA_site4894]	10.1 ± 0.34
AAAAAAAAAAAAAAAACACACACATATATATATATA [CACACA_site8571]	10.1 ± 0.21
TCTGGCATATAATATTGTACACATATATATATATAT [XGTACX_site8182]	10.2 ± 0.33
TTTAAGCGTTCACTGCTGCACTTTTATGTTGTGACC	8.71 ± 0.51
CTGAATGTATATATTTGTACATATATATATATATAT [XGTACX_site5557]	10.4 ± 0.22
ATGGAATAATCACGTACACACAAGAAAAAAAAAAAT [CACACA_site527]	8.8 ± 0.56
TATATATATATGTATACACACATATGTATGTTATGT [CACACA_site4053]	9.65 ± 0.28
AAATTATTATGAAATGGAAAATGCATAAATTGTTTT [XGTACX_negctrl_site206]	8.63 ± 0.48
ACATATAATATATATATATATATATATATATATAAT [GTGCAC_negctrl_site648]	8.66 ± 0.18
AAAAATAAAATATATACACACATATATATATATATA [CACACA_site2943]	10.2 ± 0.64
ATTTTGTATATATTTTGTACATATTTTGTATATATT [XGTACX_site885]	8.68 ± 0.3
TATATATATATATATTGTACACATACATGTAGTTTT [XGTACX_site4848]	10.2 ± 0.29
TATAAGCAAAAACACACACACATATATATATATATA [CACACA_site3804]	10.3 ± 0.28
TTTAATAATATAATGTGTACTTAAAAATTTATATAT [XGTACX_site5821]	8.29 ± 0.21
ACACATAATATGTGTAGTACTTTTTCTTTAACATTA [XGTACX_site1436]	8.64 ± 0.36

Sequence	gcPBM binding intensity (ln)
TAATATTTATTCTATTGTACATAAAATATATATATA [XGTACX_site7132]	9.225 ± 0.078
AAAAATAAGATATATACACACATATAAATATAAATA [CACACA_site7396]	8.51 ± 0.38
TTTTTTTTGTATTAATGTACATATAACTTTTTTTTT [XGTACX_site7903]	8.48 ± 0.47
AATATTTTCTGTAATACTTCTTTTCAATTTATTTCG [CACACA_negctrl_site1390]	8.76 ± 0.45
ACATATTAATTATAAAGTACATATATATATATATAT [XGTACX_site4540]	10.3 ± 0.18
CTTTTTTTTTTGGGGGTGCATGCAAGACATATATTT [GTGCAC_site9660]	10.51 ± 0.028
AAAATAAAAATAAAAGCACACATAAATATATATATA [CACACA_site8409]	9.64 ± 0.28
GTGAAATGGAAAAAAAGTACAGATTACATAAGTATT [XGTACX_site6355]	8.64 ± 0.42
GTATATATTTTGTATTCATTTGTCACATATAATAGA [CACACA_negctrl_site506]	8.69 ± 0.5
AATAAATTACTATGTACACACATAAGAGTATAAATA [CACACA_site6940]	8.56 ± 0.32
TTTTTTTTTTTTAATACACACATATTTATATTTATT [CACACA_site7802]	8.44 ± 0.3
ATTATAAGAAGGGGGGGTACATAAATATAAATGTAT [XGTACX_site5624]	10.4 ± 0.2
GGATAATATATTAGAACACACATATAGATGTAAAAA [CACACA_site6229]	8.57 ± 0.54
ATATTTTATTTATATACACACACATATATATATTAT [CACACA_site8177]	8.79 ± 0.47
AAAGCACCCAAGAATACACACAAATATTATAAAAAA [CACACA_site111]	8.57 ± 0.58
ATATATATATATATATGTACTTAAAAAATATATACA [XGTACX_site8952]	10.2 ± 0.53
ACATATTAAAATATATGTACATAAAATATGAAAAAA [XGTACX_site5869]	8.82 ± 0.3
TTAACTCAAGAGTGTACACATATATATATATATATA [CACACA_site4334]	10.2 ± 0.47
TTTATTTAAAAAATAAAAAAAAAAAAAAAAAAAAAA [CACACA_negctrl_site1670]	7.82 ± 0.38
TAAAAGAAATATACATGTACATAAATATATATATAT [XGTACX_site1276]	9.86 ± 0.2
TTTTCCTTATATTATGCATGCAGGGTTTGACATTAT [TGCATGCA_site826]	10.3 ± 0.34
CACCCCCACAGACACACACACACACCCACATATATA [CACACA_site365]	9.27 ± 0.39
TACAGAAATTTATATATATATATATATATATATATA [XGTACX_negctrl_site209]	9.95 ± 0.62

Sequence	gcPBM binding intensity (ln)
TATATATATATGTGCACACATAATAAAAAAAAAAAT [CACACA_site3831]	9.9 ± 0.11
ATAAATAAAACAAAATGTACAAATATTCATATATTC [XGTACX_site1307]	8.49 ± 0.32
AATAAAAATAAAAATTGTACACTTTTTTAATATTTA [XGTACX_site892]	8.11 ± 0.25
TAATTCGCAAAAGAAAGAAATTAAGAAAAAGAAAAA [XGTACX_negctrl_site614]	8.32 ± 0.68
CATTATTATTAACATACACACGTGTTATATACCCCC [CACACA_site9365]	10.2 ± 0.41
ATACACAAATGCATACGTACATATATATATATATAT [XGTACX_site3504]	10.2 ± 0.33
AAAAAAAAAATATACACACACACATACACATAAATA [CACACA_site3808]	8.79 ± 0.53
TTTTTCAGAAAAGAAACACACATATAAATATTTATA [CACACA_site7170]	8.47 ± 0.46
ATGTAGAATTGTAAATGTACATGAAACACATATTCA [XGTACX_site3436]	8.79 ± 0.34
ATATTTACCACTGTATGTACATATATAAAATATATC [XGTACX_site6373]	8.81 ± 0.18
ATATATGGGGCGCAGGAAAAGAGTTTTGGAAATAAA [CACACA_negctrl_site1265]	9.08 ± 0.49
TACAATTGTAAAGGCGCACACATATATATATATATA [CACACA_site1392]	10.3 ± 0.59
ATTCTAAATAATAAGAGTACAAATAATATGGAGAAG [XGTACX_site5209]	9.12 ± 0.51
AATACATTTATGAGCTGTACACATTTATTTGAGCTA [XGTACX_site7695]	8.51 ± 0.27
TATACATATACATATACACACACACCCATAAATAAA [CACACA_site8372]	9.05 ± 0.38
TATAATTATATTTGGAGTACAAATTTTTTTTTTTTT [XGTACX_site7494]	8.3 ± 0.32
ATACGATTGAAACATTGTACATGAATATAAAAAAAT [XGTACX_site5704]	8.88 ± 0.47
CGCATAAAGACAAGAACACACATATAGATTGTAGTA [CACACA_site3693]	8.27 ± 0.49
TTATACTATTTTTATACATGCATTTCTATATATTTT [TGCATGCA_site316]	9.3 ± 0.28
AAGATATGAGGGAATACACACATATATATATATATA [CACACA_site1581]	10.2 ± 0.43
TTGCCTTAAAAAGGAACACACATGCTTTTTTTAGTT [CACACA_site938]	8.37 ± 0.45
TATATATATATATATTGTACATATATTATTATATAT [XGTACX_site7447]	10.2 ± 0.57
TTAACAAAATATAGCACACATAAATATATATTTATG [CACACA_site351]	8.66 ± 0.33
